Test results published in PubChem BioAssay AID648 (SRMLSC, 2007).
Screen size: about 86,000 compounds; about 920 (1.1%) were called active. The sample holds actives, similar compounds and a random draw of the others, so the mix is not that of the screen. A number with no mark means an inactive call.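 The calls were made as follows: active = viability at or below 30%; inactive = viability above 30%.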

Test: endothelial cell growth inhibition – HUVEC, 384-well, primary screen (AID 648);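 also: 100% = median luminescence of DMSO-only cell control wells on each plate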
Settings: HUVEC proliferation, CellTiter-Glo luminescence, 72 h; stronger effect = lower value; screened at 10 µM (by protocol)

Structure (SMILES) | viability
COCCNc1nc(-n2nc(C)cc2C)nc2sc3c(c12)CCCC3 | 78%
O=C(O)CCN=C1CCc2ccccc2N1 | 95.7%
COc1ccc(Nc2ncc(C(=O)N3CCN(c4ccccc4OC)CC3)c3ccccc23)cc1 | 62.2%
CCNS(=O)(=O)c1ccc(NC(=O)Nc2cccc(OC)c2)cc1 | 72.2%
Cc1cc(N)n2nc(-c3ccc(C(C)(C)C)cc3)cc2n1 | 24.9% (active)
c1ccc(-n2nc3ccccc3n2)cc1 | 94.1%
O=C(Nc1ccc2nc3n(c(=O)c2c1)CCCCC3)c1ccccc1Cl | 109%
Cc1ccc(C(=O)NCC2CCCO2)o1 (configuration not stated) | 106%
Cc1ccc(/C=N/NC(=O)C2=NNC(c3ccccc3)(c3ccccc3)C2)c(O)c1 | 25.4% (active)
N=c1c2c(-c3ccccc3)c(-c3ccccc3)n(Cc3ccccc3)c2ncn1CCCO | 1.91% (active)
COc1ccc(-c2cc(C(F)(F)F)nc(NCc3cccnc3)n2)cc1 | 88.9%
C=CCn1c(SCC(=O)/C(C#N)=C(\C)N)nc2sc(C)c(C)c2c1=O | 28% (active)
COC(=O)C1C(=O)NCC1c1ccc(OC)cc1 (configuration not stated) | 93.7%
Cc1noc(/C=C/c2ccco2)c1S(=O)(=O)N1CCC(C(=O)N2CCc3ccccc32)CC1 | 93.3%
Cc1nc2cc(-c3ccc(F)cc3)nn2c(N2CCOCC2)c1C | 98.8%
CC1(C)NC(=O)N(CCCCSc2ccc(Cl)cc2)C1=O | 97.1%
OCCNc1nc2ccccc2n1-c1ncnc2sc3c(c12)CCC3 | 4.2% (active)
C=CCn1c(N)c(S(=O)(=O)c2cccs2)c2nc3ccccc3nc21 | 107%
Fc1ccccc1/C=C1\CCCC2=C1Nc1ncnn1C2c1ccccc1F (configuration not stated) | 13% (active)
O=C(COc1ccc(S(=O)(=O)NCc2ccccc2)cc1)N1CCOCC1 | 98.2%
CCCCCCNC(=O)CSc1nccn1Cc1ccccc1 | 80.6%

Structure (SMILES) | viability
CCC1(C)Cc2c(sc3[nH]c(=S)n(Cc4ccccc4)c(=O)c23)CO1 (configuration not stated) | 7% (active)
COC(=O)c1nc2ccccc2s1 | 93.3%
O=C1CCCCC(=O)c2ccccc2N1 | 98.7%
CC(C)(O)C(=O)NN(C(=O)c1ccccc1)c1cccc(Br)c1 | 109%
COc1ccc(-c2cn(-c3ccc(C)cc3)c(=O)n2CC(=O)Nc2ccc(OC)c(OC)c2)cc1 | 92.4%
CCOC(=O)c1nnn(-c2nonc2-n2cccc2)c1CN1CCOCC1 | 100%
CCN1CCc2c(C#N)c(NCc3ccccc3)nc(NCCO)c2C1 | 79.7%
CCOc1ccc(Nc2oc(Cc3ccccc3)nc2C#N)cc1 | 104%
CC(Oc1ccc(Cl)cc1)c1ccnn1S(C)(=O)=O (configuration not stated) | 73.7%
CCOC(=O)c1nnn(-c2nonc2-n2cccc2)c1CN1CCC(C(=O)OCC)CC1 | 92.5%
Cc1nc2ccccc2c(=O)n1CCCn1ccnc1 | 92.5%
CC(C)c1ccc(OCC(O)Cn2cnc3ccccc32)cc1 (configuration not stated) | 84.8%
Cc1cccc(Nc2ccccc2C(=O)NCc2ccco2)c1C | 63.9%
O=C(Cc1cccc2ccccc12)Nc1ccc2oc(-c3ccccc3)nc2c1 | 49.6%
Cc1cc(C)n(-c2nc(SCC(=O)N3CCCC3)c3c4c(sc3n2)CCCC4)n1 | 16.2% (active)
COc1ccc(Nc2oc(-c3ccccc3Cl)nc2C#N)cc1 | 29.9% (active)
CC(C)c1cc(C(=O)O)n[nH]1 | 90.3%
CCCCc1nnc(NC(=O)CS(=O)(=O)Cc2ccccc2)s1 | 107%
Cc1ccc(CNC(=O)CCNS(=O)(=O)c2cccc3nonc23)cc1 | 95.1%
Cn1c(N)c(C(=O)COC(=O)C23CC4CC(CC(C4)C2)C3)c(=O)n(C)c1=O | 99.2%
O=C(NCc1ccccc1)C1CCCN(S(=O)(=O)c2cccs2)C1 (configuration not stated) | 93%

Structure (SMILES) | viability
CN=C1SC(CC(=O)Nc2ccc(C(=O)O)cc2)C(=O)N1C (configuration not stated) | 88%
COC(=O)c1ccc(CSc2nnc(NC(C)C)s2)cc1 | 96.9%
C=C(C)COc1ccc(-c2n[nH]c(C)c2-c2ccccc2OC)c(O)c1 | 23.9% (active)
COCc1[nH][nH]c(=O)c1C=Nc1ccc(F)cc1F | 86.9%
O=C(COc1cc(Cl)c(Cl)cc1Cl)NC(=O)NC1CCCC1 | 88.8%
COc1cccc(NC(=O)Cc2ccc(C)cc2)c1 | 95.9%
C=CCn1c(N)c(C(=O)OCC(C)C)c2nc3ccccc3nc21 | 66.4%
CCNC(=O)NC(=O)C(C)OC(=O)c1cc(S(=O)(=O)N2CCCCCC2)ccc1OC (configuration not stated) | 79.6%
COc1ccc(-c2nnc(SCc3cccnc3)o2)cc1 | 104%
Cc1nc(-c2ccc(NC(=O)c3cccs3)cc2)cs1 | 89.5%
O=C(c1cccc(C(=O)N2CCN(c3ccc(F)cc3)CC2)c1)N1CCN(c2ccc(F)cc2)CC1 | 92.2%
Cc1[nH][nH]c(=O)c1C(c1ccc(-c2ccc(Cl)cc2)o1)c1c(C)[nH][nH]c1=O | 24% (active)
O=C(CSCc1c(F)cccc1Cl)NCC1CCCO1 (configuration not stated) | 101%
COC(=O)c1sc(=S)n(-c2ccc(Cl)cc2)c1C | 90%
CC1CCC(N2CC(=O)N(Cc3ccc4c(c3)OCO4)C(c3ccc(F)cc3)C2=O)CC1 (configuration not stated) | 104%
Cc1ccc(CNC(=O)C2CCCN2C(=O)NCc2ccccc2)cc1 (configuration not stated) | 102%
CN(Cc1ccccc1)C(=O)COc1ccccc1 | 98.7%
O=C1CSC2=NCN(c3ccccc3)CN12 | 93.5%
COn1c(=O)c(=O)n(OC)c2ccccc21 | 105%
OC(COc1ccccc1)Cn1cc(Br)cn1 (configuration not stated) | 99.8%
